The panel holds about 83,000 compounds, 20% with a hit somewhere; the sample as a whole holds those more often.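 Note: values are percent growth. 100 is the growth of untreated cells, values between 100 and 0 indicate rising inhibition; between -100 and 0 indicates cell death.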 The source made the active and inactive calls. Rule for the calls: active = growth percent below 10; inactive = the rest.
The compounds below were run on HS 578T breast (assay: NCI-60 one-dose screen, 48 h (100 = growth as untreated, 0 = no growth, -100 = all killed)). Settings: 10 µM unless noted.
With Cc1cc(N2CCOCC2)nc(N[C@@H]2CCC[C@H](Nc3ccnc4cc(Cl)ccc34)C2)n1 the growth was -11.1% (active). In the case of COc1ccc(C2CC(c3ccc4ccccc4c3)=NN2/C=C2\SC(=S)N(NC(=O)Cc3ccccc3Nc3c(Cl)cccc3Cl)C2=O)cc1 (stereo unspecified), the growth is reported as 13.3% (inactive). In the case of CCC([N+](=O)[O-])S(=O)(=O)c1ccc(C)cc1 (stereo unspecified), the growth is reported as 129% (inactive). In the case of COc1ccc(/C=C2\Oc3cc(OCCCCN4CCCC4)ccc3C2=O)cc1, the growth is reported as 90.9% (inactive). With NC(=NCCCC1(c2ccccc2)CCCC1)Nc1ccc(Cl)cc1 the growth was 65.4% (inactive). COc1ccc(/C=C\c2cc(OC)c(OC)c(OC)c2)cc1OCC(=O)Nc1ccc2nc(C)sc2c1 was tested, and the growth was 36.4% (inactive). With COc1ccc(C(=O)COc2ccc(/C=C3\COc4ccc(OC)cc4C3=O)cc2)cc1 the growth was 81.7% (inactive). For COc1cc(C2CC(=O)c3ccccc3N2)cc(OC)c1OC (stereo unspecified), the growth was 99.1% (inactive). With Cc1cc(N2CCN(c3ccnc4cc(Cl)ccc34)CC2)nc(N2CCOCC2)n1 the growth was 95.7% (inactive). For Cn1ncc2c(=O)nc3c(-c4ccccc4)n[nH]n3c21, the growth was 108% (inactive). For CC(C)CC1C(=O)N2CCC[C@H]2C2(O)O[C@](NC(=O)C3C=C4c5cccc6[nH]c(Br)c(c56)C[C@H]4N(C)C3)(C(C)C)C(=O)N12 (stereo partly specified), the growth was 89.7% (inactive). In the case of O=C(Cc1ccc(/C=C/C(=O)c2ncc[nH]2)cc1)Nc1ccc(F)cc1, the growth is reported as 35.4% (inactive). With COc1cc(-c2nn(C)nc2-c2cc3ccccc3s2)cc(OC)c1OC the growth was 19.3% (inactive). For CCOc1ccc(-n2nc(C(=O)Nc3ccccc3)nc2-c2cc(OC)c(OC)c(OC)c2)cc1, the growth was 39.6% (inactive). In the case of Nc1n[nH]c2ccc([C@@H]3Nc4cc5c(cc4[C@H]4C6CCC(C6)[C@@H]34)C(=O)NC5)cc12 (stereo partly specified), the growth is reported as 24.5% (inactive). With COc1cccc(-c2nc(SCC(=O)Nc3ccc(C(=O)/C=C/c4ccc(OC)c(OC)c4)cc3)[nH]c(=O)c2C#N)c1 the growth was 82.4% (inactive). CCCn1c(=O)[nH]c(N)c([C@H]2c3ccccc3Oc3[nH]c(=O)n(CCC)c(=O)c32)c1=O was tested, and the growth was 92.8% (inactive). O=C1CC[C@H](c2ccc(O)c3c2C(=O)[C@@H]2O[C@@H]2C3=O)c2cccc(O)c21 was tested, and the growth was 98.4% (inactive). Cc1cn2c(/C=C3/C(=O)Nc4c3ccc3ccccc43)c(C(F)(F)F)nc2s1 was tested, and the growth was 16.5% (inactive). With O=c1nc2oc3ccc4ccccc4c3cc-2s1 the growth was 3.65% (active). With Cn1c(=O)[nH]c(=O)c2nc(CCC(=O)NCCC(=O)O)c(=O)[nH]c21 the growth was 89.8% (inactive). O=C1/C(=C/c2ccccc2O)N=C2SCCCN12 was tested, and the growth was 87.7% (inactive). With CC(C)(C)CC(C)(C)c1ccc(OCCOCC[N+](C)(C)Cc2ccccc2)cc1 the growth was 26.1% (inactive). With O=Nc1c(O)c(Cl)cc2ccccc12 the growth was 89.4% (inactive). For COc1cc(Nc2cc(C)nc(N3CCN(c4ccnc5cc(Cl)ccc45)CC3)n2)cc(OC)c1, the growth was 18.2% (inactive). O=C(CCCCC(=O)N/N=C\c1ccccc1O)N/N=C\c1ccccc1O was tested, and the growth was 71% (inactive). C=C1c2nc3ccccc3n2C=C(c2cccc(Cl)c2)N1Cc1ccc(OC)cc1 was tested, and the growth was 15.5% (inactive). With CN(CCCCCl)P(=O)(OCc1ccc([N+](=O)[O-])o1)C(F)(F)c1ccc(CC(=O)NC[C@@H](O)/C=C\[C@@H](O)[C@H](CO)Cc2ccccc2)cc1 (stereo partly specified) the growth was 103% (inactive). With CCNc1ncnc2c1cnn2C1CCCO1 (stereo unspecified) the growth was 113% (inactive). In the case of O=C(COc1ccc(-c2nc3cc(Cl)c(Cl)cc3[nH]2)cc1)N=Nc1c(O)[nH]c2ccccc12, the growth is reported as -36.3% (active). In the case of O=C(CN(C(=O)Cn1c(=O)n2nnnc2c2ccccc21)c1ccccc1C(F)(F)F)Nc1ccc(C(F)(F)F)cc1, the growth is reported as 103% (inactive). With CN1CCN(c2nc(NCCCCNc3ccnc4cc(Cl)ccc34)c3ccccc3n2)CC1 the growth was 81.1% (inactive). With CC(=O)O[C@H]1[C@@H]2OC(=O)C(CSc3ccccc3)[C@@H]2C[C@H]2O[C@]2(C)CC/C=C(\C)CCC[C@@H]1C (stereo partly specified) the growth was 69.6% (inactive). With COc1ccc(CN2c3ccccc3Oc3ccccc32)cc1F the growth was 62.3% (inactive). For Nc1ccc(-c2cc3c(Nc4ccc(Oc5cccc(C(F)(F)F)c5)c(Cl)c4)ncnc3s2)cc1, the growth was 83.1% (inactive).

The compounds below were run on NCI/ADR-RES ovarian in the same assay as above. Settings: 10 µM unless noted.
With Cc1cc(N2CCOCC2)nc(N[C@@H]2CCC[C@H](Nc3ccnc4cc(Cl)ccc34)C2)n1 the growth was 18.2% (inactive). In the case of COc1ccc(C2CC(c3ccc4ccccc4c3)=NN2/C=C2\SC(=S)N(NC(=O)Cc3ccccc3Nc3c(Cl)cccc3Cl)C2=O)cc1 (stereo unspecified), the growth is reported as 9.39% (active). In the case of CCC([N+](=O)[O-])S(=O)(=O)c1ccc(C)cc1 (stereo unspecified), the growth is reported as 92.3% (inactive). With COc1ccc(/C=C2\Oc3cc(OCCCCN4CCCC4)ccc3C2=O)cc1 the growth was 95.1% (inactive). With NC(=NCCCC1(c2ccccc2)CCCC1)Nc1ccc(Cl)cc1 the growth was 67.1% (inactive). With COc1ccc(/C=C\c2cc(OC)c(OC)c(OC)c2)cc1OCC(=O)Nc1ccc2nc(C)sc2c1 the growth was 0.808% (active). For COc1ccc(C(=O)COc2ccc(/C=C3\COc4ccc(OC)cc4C3=O)cc2)cc1, the growth was 80.7% (inactive). In the case of COc1cc(C2CC(=O)c3ccccc3N2)cc(OC)c1OC (stereo unspecified), the growth is reported as 101% (inactive). Cn1ncc2c(=O)nc3c(-c4ccccc4)n[nH]n3c21 was tested, and the growth was 105% (inactive). With CC(C)CC1C(=O)N2CCC[C@H]2C2(O)O[C@](NC(=O)C3C=C4c5cccc6[nH]c(Br)c(c56)C[C@H]4N(C)C3)(C(C)C)C(=O)N12 (stereo partly specified) the growth was 57.7% (inactive). With O=C(Cc1ccc(/C=C/C(=O)c2ncc[nH]2)cc1)Nc1ccc(F)cc1 the growth was 14.5% (inactive). For COc1cc(-c2nn(C)nc2-c2cc3ccccc3s2)cc(OC)c1OC, the growth was 9.9% (active). In the case of CCOc1ccc(-n2nc(C(=O)Nc3ccccc3)nc2-c2cc(OC)c(OC)c(OC)c2)cc1, the growth is reported as 45.7% (inactive). For Nc1n[nH]c2ccc([C@@H]3Nc4cc5c(cc4[C@H]4C6CCC(C6)[C@@H]34)C(=O)NC5)cc12 (stereo partly specified), the growth was 69% (inactive). COc1cccc(-c2nc(SCC(=O)Nc3ccc(C(=O)/C=C/c4ccc(OC)c(OC)c4)cc3)[nH]c(=O)c2C#N)c1 was tested, and the growth was 93.6% (inactive). CCCn1c(=O)[nH]c(N)c([C@H]2c3ccccc3Oc3[nH]c(=O)n(CCC)c(=O)c32)c1=O was tested, and the growth was 94.8% (inactive). O=C1CC[C@H](c2ccc(O)c3c2C(=O)[C@@H]2O[C@@H]2C3=O)c2cccc(O)c21 was tested, and the growth was 90% (inactive). Cc1cn2c(/C=C3/C(=O)Nc4c3ccc3ccccc43)c(C(F)(F)F)nc2s1 was tested, and the growth was 5.22% (active). O=c1nc2oc3ccc4ccccc4c3cc-2s1 was tested, and the growth was 91.1% (inactive). With Cn1c(=O)[nH]c(=O)c2nc(CCC(=O)NCCC(=O)O)c(=O)[nH]c21 the growth was 105% (inactive). COc1cc(C(=O)Oc2ccccc2OC(=O)c2cc(OC)c(OC)c(OC)c2)cc(OC)c1OC was tested, and the growth was 95.7% (inactive). With O=C1/C(=C/c2ccccc2O)N=C2SCCCN12 the growth was 99.6% (inactive). With CC(C)(C)CC(C)(C)c1ccc(OCCOCC[N+](C)(C)Cc2ccccc2)cc1 the growth was 112% (inactive). In the case of O=Nc1c(O)c(Cl)cc2ccccc12, the growth is reported as 72.2% (inactive). For O=C(CCCCC(=O)N/N=C\c1ccccc1O)N/N=C\c1ccccc1O, the growth was 41.6% (inactive). C=C1c2nc3ccccc3n2C=C(c2cccc(Cl)c2)N1Cc1ccc(OC)cc1 was tested, and the growth was 10.2% (inactive). With CN(CCCCCl)P(=O)(OCc1ccc([N+](=O)[O-])o1)C(F)(F)c1ccc(CC(=O)NC[C@@H](O)/C=C\[C@@H](O)[C@H](CO)Cc2ccccc2)cc1 (stereo partly specified) the growth was 101% (inactive). In the case of CCNc1ncnc2c1cnn2C1CCCO1 (stereo unspecified), the growth is reported as 100% (inactive). With O=C(COc1ccc(-c2nc3cc(Cl)c(Cl)cc3[nH]2)cc1)N=Nc1c(O)[nH]c2ccccc12 the growth was 85.1% (inactive). O=C(CN(C(=O)Cn1c(=O)n2nnnc2c2ccccc21)c1ccccc1C(F)(F)F)Nc1ccc(C(F)(F)F)cc1 was tested, and the growth was 106% (inactive). CCCCCCN(CCCCCC)C(=N)c1ccnc2ccccc12 was tested, and the growth was 65.1% (inactive). For CN1CCN(c2nc(NCCCCNc3ccnc4cc(Cl)ccc34)c3ccccc3n2)CC1, the growth was 95.3% (inactive). For CC(=O)O[C@H]1[C@@H]2OC(=O)C(CSc3ccccc3)[C@@H]2C[C@H]2O[C@]2(C)CC/C=C(\C)CCC[C@@H]1C (stereo partly specified), the growth was 29.6% (inactive). For CCCCC/C(C=C(C#N)C#N)=C/c1ccccc1, the growth was 65% (inactive). With COc1ccc(CN2c3ccccc3Oc3ccccc32)cc1F the growth was 41.5% (inactive). For Nc1ccc(-c2cc3c(Nc4ccc(Oc5cccc(C(F)(F)F)c5)c(Cl)c4)ncnc3s2)cc1, the growth was 69.7% (inactive).
